Most compounds without a hit are left out; they make up all but 4.6% or so of the library.
PfHsp90 yeast 2: inhibits growth of yeast expressing Plasmodium falciparum Hsp90; AID 504621; inhibition, % at 9.4 µM; S. cerevisiae expressing PfHsp90, BacTiter-Glo ATP, 48 h; yeast lacking PDR1 and PDR3 efflux regulators; 310,000 compounds, 0.32% hits;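 active = every replicate shows inhibition above about 80%, whatever the replicate mean, limit read from the data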
tim23-1 inh: growth inhibitors of tim23-1 mutant yeast; inhibition, % at 20 µM; S. cerevisiae tim23-1 growth, BacTiter-Glo luminescence, 24 h; 330,000 compounds, 1.3% hits;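 active = growth inhibition of the mutant yeast at or above 50%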;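 also: temperature-sensitive mutant grown at 25 °C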
TIM10 inh: TIM10 yeast growth inhibition; S. cerevisiae TIM10 strain growth, BacTiter-Glo luminescence, 24 h; inhibition, % at 10 µM; 330,000 compounds, 1.4% hits; AID 463195;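 active = inhibition of 40% or more at the single tested concentration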;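 also: wild-type TIM10 isogenic control strain grown at permissive 25 °C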
SKKanGAS inh: blocks kanamycin growth of S. pyogenes SKKanGAS strain. 300,000 compounds, 1.3% hits. BacTiter-Glo, 6 h. inhibition, % at 7.5 µM;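 active = mean replicate score, as percent of positive control median, at least 50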;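 also: strain carries kanamycin resistance gene driven by streptokinase promoter and grows in 40 µg/ml kanamycin; loss of luminescence reflects streptokinase promoter inhibition or plain growth inhibition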
V-ATPase pHluor: yeast V-ATPase proton transport regulation by pHLuorin; AID 504577; S. cerevisiae, pHLuorin cytosolic pH fluorescence; response, % at 10 µM; 350,000 compounds, 0.37% hits; in the data active = response mostly above about 7.3%, no sharp cut-off; inactive = mostly below about 5.4%; also: actives read high
tim10-1 inh: tim10-1 yeast growth inhibition | S. cerevisiae tim10-1 ts strain growth, BacTiter-Glo, 24 h | inhibition, % at 20 µM | 330,000 compounds, 2.2% hits | AID 463190;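 active = inhibition of at least 40%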;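 also: mutant grown at 25 °C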
tim10-1 conf: confirmation of tim10-1 mutant yeast growth inhibitors. shares compounds with tim10-1 inh. S. cerevisiae tim10-1 ts strain growth, BacTiter-Glo, 24 h. inhibition, % at 20 µM. 7,400 compounds, 56% hits. AID 463213;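 active = inhibition of yeast growth at or above a set limit in either of two repeat tests at 20 µM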;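 also: tim10-1 mutant grown at permissive 25 °C to find synthetic lethal compounds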
tim10 confirm: confirmation of TIM10 yeast growth inhibitors | shares compounds with TIM10 inh | S. cerevisiae tim10 strain growth, BacTiter-Glo luminescence, 24 h | inhibition, % at 10 µM | 4,600 compounds, 63% hits | AID 463215;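 active = inhibition of yeast growth at or above a set limit in either of two replicates at 10 µM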; also: this counterscreen used the strain with wild-type TIM10
tim23-1 confirm: tim23-1 yeast growth inhibition, confirmed; 4,400 compounds, 83% hits; inhibition, % at 20 µM; shares compounds with tim23-1 inh; S. cerevisiae tim23-1 growth, BacTiter-Glo luminescence, 24 h;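 active = inhibition above about 39% in either of two replicate wells at 20 µM, limit read from the data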;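 also: temperature-sensitive tim23-1 mutant grown at 25 °C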
Numbers stand for hits; - = inactive; ? = inconclusive; . = not tested or not shown.

SMILES	PfHsp90 yeast 2	tim23-1 inh	TIM10 inh	SKKanGAS inh	V-ATPase pHluor	tim10-1 inh	tim10-1 conf	tim10 confirm	tim23-1 confirm
CC(=NCc1ccco1)c1c(C)[nH]n(-c2nc3ccccc3s2)c1=O	-	-	-	-	-	-	.	.	.
CC12CCC(=O)N1C(C(=O)NCc1ccc(Cl)cc1Cl)CS2 (stereo not drawn)	.	-	-	-	-	-	.	.	.
Cn1cccc1Cc1nnc(SCC(=O)Nc2ccc3c(c2)OCO3)n1CCc1ccccc1	-	-	-	-	-	-	.	.	.
Cc1cc(N)ccc1NC(=O)CN1CCCC1	-	-	-	-	-	-	.	.	.
O=C(CCN1CCOCC1)N/N=C/c1cc([N+](=O)[O-])ccc1OC(F)F	-	-	-	-	-	-	.	.	.
Cc1cc(/C=C2\SC(N)=NC2=O)c(C)n1-c1ccc(F)cc1	-	-	-	-	-	-	.	.	.
O=C(Nc1nc2nc(-c3ccccc3)cc(-c3ccccc3)n2n1)c1ccco1	-	-	60	-	-	43	-	-	.
CC(=O)Oc1c(Cl)c(N2CCOCC2)c(OC(C)=O)c2ccccc12	-	52.5	-	-	-	49.5	41.4	.	41.4
CCOC(=O)C1=C(C)Nc2nc(SCC)nn2C1c1ccc(OC)cc1 (stereo not drawn)	-	-	-	-	-	-	.	.	.
O=C(Nc1ccccc1C(=O)NC1CC1)c1ccc([N+](=O)[O-])o1	-	63.6	-	.	-	48.0	33.8	.	65.7
COC(=O)C(=C/C(C)=C/c1cccs1)C(=O)OC	-	-	43.4	-	-	43.7	-	43.1	.
S=C(Sc1ccc(Cl)cc1)Sc1ccc(Cl)cc1	.	73	47	-	.	-	.	42	77
O=c1c2c3c(sc2ncn1/N=C/c1ccncc1)CCCC3	-	65.6	42.8	-	-	61.5	62.3	50.2	-
Cc1nn(-c2ccccc2)c(Cl)c1/C=C(\C#N)C(=O)NC(C)C	-	72.9	53.2	-	-	55.9	72.5	55.7	59.8
Cc1cc(Br)ccc1NC(=O)C1CCN(S(=O)(=O)c2cnc[nH]2)CC1	-	-	-	-	-	-	.	.	.
N/C(=N\OC(=O)C1CCCCC1)c1cccc(Br)c1	-	75.3	73.8	-	-	67.5	62.3	58.5	80.7
O=C(O)CCSc1ccc([N+](=O)[O-])cc1[N+](=O)[O-]	-	51.4	-	?	-	43.6	30.2	.	53.5
COc1cc(CN2CCc3ccccc3C2)cc([N+](=O)[O-])c1O	-	-	-	-	-	-	.	.	.
COc1cc(NC(=O)CSc2nnc(-c3ccncc3)o2)cc(OC)c1OC	-	-	-	-	-	-	.	.	.
O=C(Cc1ccc(F)cc1)Nc1nnc(-c2ccc(F)cc2)o1	-	-	-	-	-	-	.	.	.
Cc1cc(C)c2nc(N(CCN(C)C)C(=O)c3ccc4ccccc4c3)sc2c1	-	-	-	-	-	-	.	.	.
CCC(C)(C)C1CCC(=NNC(=S)Nc2ccccc2)CC1 (stereo not drawn)	-	-	-	-	-	-	.	.	.
CN(C)CC1CCC/C(=C\c2ccc(OC(=O)c3ccc(Cl)cc3)cc2)C1=O (stereo not drawn)	-	.	.	.	-	.	.	.	.
O=C(/C=C/Sc1ccccc1)c1ccc(Cl)cc1	-	59.0	-	-	-	51.0	47.0	.	45.9
CCC(CO)Oc1cc(NC(=O)c2ccccc2[N+](=O)[O-])c2ncn(C(C)C)c2c1 (stereo not drawn)	-	-	-	.	-	-	.	.	.
O=Nc1ccc(NOC(=O)c2ccccc2)cc1	-	59	46	-	-	44	54	53	70
c1ccc2[nH]c(-c3ccncc3)nc2c1	-	-	-	-	-	-	.	.	.
O=C1C2C(c3ccccc3)C=CC(c3ccccc3)C2C(=O)N1c1ccncc1 (stereo not drawn)	-	53	-	-	-	41	36	.	49
COc1ccccc1OCc1cc(C(=O)N2CCN(C)C(c3ccccc3)C2)no1 (stereo not drawn)	107	55	-	-	-	52	-	.	-

Bioassay records as filed in PubChem BioAssay.
